Laboratory results as given in PubChem BioAssay (NCI).
Compounds without any hit were thinned out: in the full panel of roughly 83,000, 20% have a hit.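 Each cell line was grown in a 96-well plate and treated with one concentration of compound for 48 hours. Values below 10 were considered active.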 Active and inactive are the calls of the source.

Tests used:
Assay in all cases: NCI-60 one-dose screen, 48 h (100 = growth as untreated, 0 = no growth, -100 = all killed)
Details in all cases: 10 µM unless noted
[1] = test system: SK-MEL-2 melanoma
[2] = test system: SN12C renal
[3] = test system: UO-31 renal
[4] = test system: TK-10 renal
[5] = test system: ACHN renal
[6] = test system: CAKI-1 renal
[7] = test system: A498 renal
[8] = test system: CCRF-CEM leukemia
[9] = test system: MOLT-4 leukemia
[10] = test system: SR leukemia
[11] = test system: RPMI-8226 leukemia
[12] = test system: OVCAR-8 ovarian
[13] = test system: OVCAR-5 ovarian
[14] = test system: OVCAR-4 ovarian
[15] = test system: SK-OV-3 ovarian
[16] = test system: OVCAR-3 ovarian
[17] = test system: HS 578T breast
[18] = test system: NCI/ADR-RES ovarian
[19] = test system: IGROV1 ovarian

Measured: growth

Cc1cc(Nc2nc(N3CCN(C)CC3)nc3ccccc23)n[nH]1
inactive: [1] 43.5% | [2] 68.1% | [3] 54.9% | [4] 54.8% | [5] 41.3% | [6] 13.4% | [7] 16.9% | [8] 65.3% | [9] 69.9% | [10] 20.7% | [11] 87.2% | [12] 99.6% | [13] 86.7% | [14] 54.5% | [15] 25.5% | [16] 75.8% | [17] 50.8% | [18] 122%

COc1ccc(-c2nc(Nc3cc(C)[nH]n3)c3ccccc3n2)cc1
inactive: [1] 59.7% | [2] 40.1% | [3] 41% | [4] 53.3% | [5] 42.8% | [6] 15.9% | [8] 49.3% | [9] 69.8% | [10] 23.7% | [11] 50.7% | [12] 83.8% | [13] 59.8% | [14] 60.1% | [15] 53.1% | [16] 52.2% | [18] 74.3%
active: [7] -18.1% | [19] 1.47% | [17] 2.72%

COc1ccc(C2CC(=O)Nc3c2c(C)nn3-c2nc3ccccc3[nH]2)cc1 (configuration not stated)
inactive: [1] 100% | [2] 103% | [3] 34.3% | [4] 116% | [5] 99.1% | [6] 101% | [7] 41.6% | [8] 10.1% | [12] 108% | [13] 112% | [14] 121% | [15] 122% | [19] 12.6% | [16] 18.3% | [17] 61.7% | [18] 96.3%
active: [9] -44.6% | [10] -36%

COc1cccc(/C=C2/C(=O)N(Cc3ccco3)SC2=S)c1OC
inactive: [1] 93.1% | [2] 97.6% | [3] 93.4% | [4] 117% | [5] 102% | [7] 102% | [9] 92.1% | [11] 74.2% | [12] 81.1% | [13] 103% | [14] 102% | [15] 97.8% | [19] 104% | [16] 110% | [17] 109% | [18] 103%
active: [10] -0.493%

COc1ccc(-c2cnoc2-c2cc(OC)c3c(c2)OCCO3)cc1
active: [2] 9.42% | [7] -8.01% | [8] -7.11% | [9] 6.08% | [10] 3.75% | [11] -8.88% | [12] 9.43% | [16] -18.6% | [18] 3.01%
inactive: [3] 39.6% | [4] 71.8% | [5] 21.1% | [6] 33.5% | [13] 31.9% | [14] 50.4% | [15] 11.7% | [19] 29.2% | [17] 45.7%

Cc1nn(-c2nc3ccccc3[nH]2)c2c1C(c1ccc3c(c1)OCO3)CC(=O)N2 (configuration not stated)
active: [9] -48.5% | [11] -18.4% | [16] -24.3%
inactive: [1] 52.9% | [2] 41.9% | [3] 22.7% | [4] 69.4% | [5] 31% | [6] 65.7% | [8] 12.1% | [10] 14% | [12] 36.9% | [13] 105% | [14] 65.1% | [15] 54.9% | [19] 21.3% | [17] 38.2% | [18] 50.3%

O=C(NC(Cc1ccccc1)C(=O)CCl)OCc1ccccc1 (configuration not stated)
inactive: [2] 56.7% | [4] 84.8% | [5] 72% | [6] 48.2% | [7] 98.7% | [9] 12.2% | [13] 92.3% | [14] 62.7% | [15] 87.8% | [19] 87.7% | [16] 76% | [17] 99.5% | [18] 75.1%
active: [1] 8.62% | [8] -4.62%

COc1cccc(NC(=O)c2sc3nc4c(cc3c2N)CN(Cc2ccccc2)CC4)c1
inactive: [1] 66.8% | [2] 74% | [3] 42.9% | [4] 79.7% | [5] 54% | [7] 42.8% | [8] 60.9% | [9] 65.1% | [10] 28.8% | [11] 72.7% | [12] 47% | [13] 85.3% | [14] 20.5% | [15] 36.9% | [19] 44.2% | [16] 36.4% | [17] 20.8% | [18] 63.2%

Nc1c(C(=O)Nc2ccccc2Cl)sc2nc3c(cc12)CCCCCC3
active: [3] -8.93%
inactive: [1] 46.2% | [4] 24.2% | [5] 10.1% | [6] 57.7% | [7] 50.1% | [8] 25.5% | [9] 39.8% | [10] 13.2% | [12] 48.8% | [13] 60.9% | [15] 43.9% | [19] 25.9% | [16] 21.5% | [17] 17.3% | [18] 35%

COc1cccc(-n2cc(-c3nc(Nc4cc(C)[nH]n4)c4ccccc4n3)nn2)c1
active: [6] 2.59%
inactive: [1] 50.9% | [2] 41% | [3] 15.4% | [4] 33.3% | [5] 24% | [7] 36.1% | [9] 11% | [10] 27.8% | [11] 48.4% | [12] 38.3% | [13] 56.5% | [14] 17.2% | [15] 10.8% | [19] 18% | [16] 59.4% | [17] 46.4% | [18] 30.6%

Cc1cc(Nc2nc(N3CCOCC3)nc3ccccc23)n[nH]1
active: [6] 9.88%
inactive: [1] 51.5% | [2] 60.2% | [3] 35.4% | [4] 47.2% | [5] 32.8% | [8] 65.6% | [9] 58.4% | [10] 10.8% | [12] 104% | [13] 88.7% | [14] 52.5% | [15] 20.5% | [19] 30.9% | [16] 58.6% | [17] 16.3% | [18] 86.3%

O=C1Nc2ccccc2C12CC(c1ccc(Cl)cc1)=NN2 (configuration not stated)
inactive: [2] 88.8% | [3] 69.2% | [4] 115% | [5] 91% | [6] 74.6% | [7] 99.6% | [8] 88.3% | [9] 83.8% | [10] 86.2% | [11] 77.8% | [12] 95.2% | [13] 95.8% | [14] 98.6% | [15] 107% | [19] 101% | [16] 116% | [17] 107% | [18] 108%

N#CC1=C(N)Oc2c(ccc3ccccc23)C1c1cccs1 (configuration not stated)
inactive: [1] 52.5% | [2] 26.5% | [4] 77.6% | [5] 35.2% | [6] 48.9% | [12] 17.2% | [13] 34.9% | [14] 12.6% | [19] 60.3% | [17] 22.3% | [18] 14.5%
active: [7] -5.58% | [8] 5.17% | [9] 1.98% | [10] -11.2% | [11] -17.3% | [15] 5.5% | [16] -38.8%

Nc1ccc(N2CCOCC2)cc1
inactive: [1] 91.8% | [2] 94% | [3] 73.5% | [4] 91.8% | [5] 86.8% | [7] 103% | [8] 124% | [9] 118% | [10] 110% | [11] 112% | [12] 105% | [13] 91.7% | [14] 92.8% | [15] 104% | [19] 105% | [16] 99.7% | [17] 125% | [18] 85.6%

CCOC(=O)/C=C/c1ccc(C(=O)OCC)[nH]1
active: [18] 8.24%
inactive: [1] 47% | [2] 80.7% | [3] 72.1% | [4] 62.6% | [5] 64.9% | [6] 35.5% | [7] 49.8% | [8] 82.8% | [9] 75.8% | [11] 75.4% | [12] 62.9% | [13] 75.5% | [14] 108% | [15] 84.8% | [19] 42.4% | [16] 22.6% | [17] 74%

CN(C)CCCC(=O)Nc1ccc(Cn2nnc3c2C(=O)c2nnn(Cc4ccc(NC(=O)CCCN(C)C)cc4)c2C3=O)cc1
inactive: [3] 94.5% | [4] 116% | [5] 102% | [6] 91% | [7] 72.9% | [8] 16.8% | [9] 11.4% | [10] 74.7% | [11] 76.1% | [12] 86.6% | [13] 115% | [15] 89.8% | [19] 57.3% | [17] 112% | [18] 108%
active: [2] -29.4% | [14] -98.6% | [16] 4.3%

COc1cc(-c2cc(-c3nc4ccc(Cl)cc4[nH]3)[nH]n2)cc(OC)c1OC
inactive: [1] 55.8% | [2] 68.3% | [4] 67.1% | [5] 51.9% | [6] 35.1% | [7] 39.2% | [10] 41.9% | [13] 97.3% | [14] 32.2% | [15] 61.7% | [19] 44.3% | [16] 57.8% | [17] 84.2% | [18] 20%
active: [8] 7.12% | [9] 4.79% | [11] 9.58% | [12] 3.73%

COc1cc(-c2cnc3nonc3n2)c(OC)c2c1OCO2
inactive: [1] 98.1% | [2] 100% | [3] 85.5% | [4] 107% | [5] 91.6% | [6] 99.1% | [8] 85.3% | [9] 83.9% | [10] 50.1% | [11] 65.7% | [12] 97.8% | [13] 124% | [14] 75.3% | [15] 105% | [19] 82.7% | [16] 76.9% | [17] 105% | [18] 99.3%

N=S(=O)(NC(=O)c1ccc(Cl)cc1Cl)c1ccc(Br)s1 (configuration not stated)
inactive: [1] 116% | [2] 94.4% | [3] 79.4% | [4] 98.4% | [5] 95.6% | [7] 61.2% | [9] 98.5% | [10] 75% | [11] 86.5% | [12] 90.9% | [13] 119% | [15] 96.4% | [16] 105% | [17] 87.3% | [18] 91.3%
active: [19] -1.49%

CCN(CC)CCCC(C)N/C(=C1\C(=O)NC(=O)\C1=C(/NC(C)CCCN(CC)CC)c1cccc(OC)c1)c1cccc(OC)c1 (configuration not stated)
inactive: [6] 61.4% | [7] 60.2% | [15] 11.8% | [17] 38.4%
active: [2] 9.96% | [3] -83.8% | [4] -23.4% | [5] -29% | [8] -28.1% | [9] -10.5% | [10] -25.1% | [11] -35.7% | [12] 5.58% | [13] 1.93% | [14] -23.3% | [19] -18.5% | [16] -11.3% | [18] 2.36%
